# Assay results: PubChem BioAssay (EPA / NIEHS)
# “And” between values parts separate entries of the source, which are not always exact repeats. Equal entries are not always repeated. Some compounds were tested as several samples or in several runs, with calls that do not always agree. The source made the active and inactive calls. Rule for the calls: active = hit-call score of the fitted dose curve at least 0.9, where 1 is the maximum; inactive = score below 0.9.
# Assay: CCTE_Shafer_MEA_dev_mutual_information_norm: CCTE's Neural Network Formation Assay for Mutual Information Normalization, Shafer Lab (AID 2284091);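 for AC50: potency is for a decrease in mutual information relative to DMSO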
# Method: CCTE_Shafer_MEA_dev assay is conducted using Axion Biosystems 48 well microelectrode array (MEA) plates and Maestro recording system. Each well of the MEA plate contains a grid of 16 microelectrodes embedded in the culture surface. Electrically active cells, such as neurons, can be cultured over the electrodes, and electrical activity in these cells can be recorded extracellularly. The spontaneous firing of neurons is captured from each electrode on a microsecond timescale providing both temporally and spatially precise data. […] The CCTE_Shafer_MEA_dev assay uses primary cultures of rat cortical neurons. Recordings are made on days post-plating 5, 7, 9 and 12. As these cultures mature over time, neural networks develop functional activity and form cohesive networks in which electrical activity can be highly coordinated. CCTE_Shafer_MEA_dev_mutual_information_norm is 1 of 19 assay components of the CCTE_Shafer_MEA_dev assay. It is a measure of shared information between electrodes during a recording in a microelectrode array (MEA) using Axion Biosystems Maestro 768 channel amplifier with the AxIS adaptive spike detector. To collapse across multiple recordings made on days post-plating 5, 7, 9 and 12, the trapezoidal area-under-the-curve of the component is calculated.Data from the assay component CCTE_Shafer_MEA_dev_mutual_information_norm was analyzed into 1 assay endpoint. This assay endpoint, CCTE_Shafer_MEA_dev_mutual_information_norm, was analyzed in the negative analysis fitting direction relative to DMSO as the negative control and baseline of activity. Using a type of functional reporter, gain or loss-of-signal activity can be used to understand electrical activity.
# On the day prior to culture, each well was coated thoroughly with 150 uL of 0.05% polyethyleneimine (PEI, Sigma Cat P3143) in 50 mM HEPES (Sigma Cat H7523) at a pH of 8. The plate was incubated at 37C for one hour. PEI was rinsed out with 500 uL of sterile water three times. Plates were stored at 4C until the day of culture. This culture was plated at a seeding density of 1.5 x 10^5 cells/well on a 48-well MEA plate, prepared as described above. Cells were administered via a 25 uL media/laminin ([…]; Sigma Cat L2020-1MG) drop directly onto the microelectrode array, as adding the cells with the laminin results in better attachment than pre-coating with laminin. After 2 hours, an additional 475 uL of cortical media was added and the cells returned to the incubator. Exposure starts at day 0 of plating and is continued over twelve days of network development until the experiment is terminated. Cells are fed with fresh medium on DIV 5 and 9, following the recordings on those days. The entire volume of media in the well is exchanged and any vehicle or compound treatment is renewed. Complete details are found in OP-NHEERL/ISTD/SBB/TJS/2015-03-r0 (available on request, email shafer.tim@epa.gov). Measurement of the electrical activity is non-invasive, and recordings can be made from the same plate over multiple different days of the culture. In cortical neurons, this allows for the measurement of extracellular action potentials over the period during which networks form in the MEA plate.
Structure (SMILES),AC50,outcome
CNC(=O)CSP(=S)(OC)OC,50 µM (active),inactive
O=C(O)C(F)(F)C(F)(F)C(F)(F)C(F)(F)C(F)(F)C(F)(F)C(F)(F)F,,inactive
COP(=S)(OC)Oc1ccc([N+](=O)[O-])cc1,,inactive
Oc1cc(Cl)ccc1Oc1ccc(Cl)cc1Cl,8.5 µM (active),
ClC1C(Cl)C(Cl)C(Cl)C(Cl)C1Cl (stereo not drawn),,inactive
CC[C@H](C)[C@H]1O[C@]2(C=C[C@@H]1C)C[C@@H]1C[C@@H](C/C=C(\C)[C@@H](O[C@H]3C[C@H](OC)[C@@H](O[C@H]4C[C@H](OC)[C@@H](O)[C@H](C)O4)[C@H](C)O3)[C@@H](C)/C=C/C=C3\CO[C@@H]4[C@H](O)C(C)=C[C@@H](C(=O)O1)[C@]34O)O2 (tested in a mixture with another compound),2.68 nM (active) and 0.647 nM (active),
COP(=O)(OC)OC=C(Cl)Cl,0.378 µM (active),inactive
O=C(O)COc1ccc(Cl)cc1Cl,12.1 µM (active),
CC(C)N(C(=O)COc1nnc(C(F)(F)F)s1)c1ccc(F)cc1,,inactive
CCC(C)(C)C(=O)OC1=C(c2ccc(Cl)cc2Cl)C(=O)OC12CCCCC2,,inactive
O=S1OCC2C(CO1)C1(Cl)C(Cl)=C(Cl)C2(Cl)C1(Cl)Cl (stereo not drawn),7.83 µM (active),
CC1(c2ccc(Oc3ccccc3)cc2)OC(=O)N(Nc2ccccc2)C1=O (stereo not drawn),1.34 µM (active),
O=S(=O)(O)C(F)(F)C(F)(F)C(F)(F)C(F)(F)C(F)(F)C(F)(F)C(F)(F)C(F)(F)F,25 µM (active),inactive
CC1(C)C(C=C(Cl)Cl)C1C(=O)OC(C#N)c1ccc(F)c(Oc2ccccc2)c1 (stereo not drawn),268 nM (active) and 6.41 µM (active) and 2.77 µM (active),
O=[N+]([O-])/N=C1\NCCN1Cc1ccc(Cl)nc1,,inactive
